Inconclusive results are not listed. Activity calls are given as the source filed them. Calls follow the shape of the full dose curve.
% is scaled to controls: 0 for no effect and ±100 for the full control effect; potency is read from the fitted curve at half-maximal effect.

In this assay the target is Beta-2 adrenergic receptor (Homo sapiens) (UniProt P07550). In words: Adrenergic beta2 receptor (ADRB2) small molecule antagonists, cell-based qHTS assay (AID 1963592). Also: nearly all actives have a fitted effect of over 50% in size. As to conditions: CHO-ADRB2 cells, isoproterenol-stimulated cAMP HTRF ratio, 0.5 h; series mostly up to 92.4 µM; activity change, negative = inhibition: at the top concentration. The text has this: U.S. Tox21 Program National Center for Advancing Translational Sciences [NCATS] Division of Preclinical Innovation [DPI] U.S. Environmental Protection Agency [EPA] National Institutes of Environmental Health Sciences [NIEHS] National Toxicology Program [NTP] U.S. Food and Drug Administration [FDA] Tox21 Assay Overview: Beta adrenergic receptors (Beta-ARs) belong to the G-protein coupled receptor (GPCR) superfamily, includes three subtypes - beta1, beta2, and beta3. Beta1-AR is the predominant receptor subtype expressed in the heart, and beta2-AR is expressed in the kidney, lung, blood vessel and in the heart, and beta3 is found in the adipocytes. Beta1 and 2 ARs couple to Gs protein and elevate cyclic adenosine mono phosphate (cAMP), which activates protein kinase A and leads to the downstream signaling responsible for the physiological actions. Beta-AR agonists or antagonists are the most prescribed therapeutic agents for heart failure and asthma, and these were one of the first target receptors for the rational drug design. Tox21 10K compound library was screened using the cAMP-Gs dynamic assay (Cisbio Bioassays, Shelton, CT) to identify agonists/antagonists of the Gs-coupled human adrenergic, beta2 receptor (ADRB2) in the CHO-ADRB2 cell line (Codex BioSolutions, Inc. Gaithersburg, MD), which stably over-expresses ADRB2. The principle of cAMP-Gs dynamic assay is based on HTRF technology, which facilitates the fluorescence resonance energy transfer (FRET) between donor Europium cryptate and acceptor d2-labeled cAMP. The cAMP generated within cells competes with the red acceptor, d2-labled cAMP, for binding to the monoclonal anti-cAMP-cryptate (Europium donor). An increase in intracellular cAMP leads to the disruption of FRET signal, and the signal is inversely proportional to the cAMP concentration. Propranolol HCl (Sigma-Aldrich, St. Louis, MO) was used as a positive control in the screening.
Chain of Beta-2 adrenergic receptor (Homo sapiens) (P07550 whole entry, looked up): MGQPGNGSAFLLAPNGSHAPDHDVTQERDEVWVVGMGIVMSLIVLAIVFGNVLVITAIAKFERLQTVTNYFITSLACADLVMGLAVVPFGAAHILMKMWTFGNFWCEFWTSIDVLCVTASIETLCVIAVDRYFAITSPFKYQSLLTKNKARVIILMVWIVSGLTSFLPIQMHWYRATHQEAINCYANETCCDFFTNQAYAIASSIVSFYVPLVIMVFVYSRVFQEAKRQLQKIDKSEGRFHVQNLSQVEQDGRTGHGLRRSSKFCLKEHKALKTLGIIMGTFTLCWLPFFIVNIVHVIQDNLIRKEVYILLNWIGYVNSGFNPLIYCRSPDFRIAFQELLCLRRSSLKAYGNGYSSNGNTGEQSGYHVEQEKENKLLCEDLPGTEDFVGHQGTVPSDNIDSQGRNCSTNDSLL
Tox21 Assay Protocol Summary: CHO-ADRB2 cells were dispensed at 1,000/well in 4uL assay medium into white/solid 1536-well plates (Greiner Bio-One North America Inc., Monroe, NC) using a Multidrop Combi dispenser (ThermoFisher Scientific, Waltham, MA). The assay plates were incubated at 37C and 5% CO2 for an overnight (18-20hr). Then positive control and test compounds dissolved in DMSO were transferred to the assay plates at 23nL using a Pintool station (Wako, San Diego, CA). Following the compound and positive control transfer, 1uL agonist-stimulation mix containing 1nM Isoproterenol HCl, 100uM IBMX and 25uM Ro-20-1724 was added to each well of the assay plates using BioRAPTR Flying Reagent Dispenser (FRD, Beckman Coulter, Brea, CA). The assay plates were incubated at room temperature for 0.5hr. Then 2.5ul each d2-labled cAMP and anti-cAMP-cryptate solutions were added separately to each well of the assay plates using an FRD and the assay plates were incubated at room temperature for 1hr. The fluorescence signal was measured at two different wavelengths (665nm and 615nm) using an Envision plate reader (Perkin Elmer, Shelton, CT). Data were expressed as the ratio of 665 nm/615 nm.
(In general: In qHTS, concentration-response curves come from the screen itself.)
Consider `CC(C)=CCC[C@@](C)(O)[C@H]1CC=C(C)CC1`, for which the “activity change, negative = inhibition” value is 1.56% [at 42.5 µM] (inactive).

On to `CCN1CCCC1CNC(=O)c1cc(S(N)(=O)=O)ccc1OC` (stereo not given), for which the “activity change, negative = inhibition” value was 5.53% (inactive).

Take `CCC(C(=O)OCCN(CC)CC)c1ccccc1` (stereo not given): the “activity change, negative = inhibition” value was -13% [at 42.5 µM] (inactive).

Take `CCCCCN=C(N)N/N=C/c1c[nH]c2ccc(OC)cc12`: the Potency was 26.6 µM (active).

On to `C=CC(=O)OCCOC(=O)CCC(=O)O`, for which the “activity change, negative = inhibition” value was -22.4% (inactive).

Turning to `COC(=O)CCCCCCCCC(=O)OC`, the “activity change, negative = inhibition” value was 3.26% (inactive).

Regarding `Cc1ccc(C=O)s1`, the “activity change, negative = inhibition” value is -2.68% (inactive).

`C1CCN(CN2CCCCC2)CC1`: the “activity change, negative = inhibition” value was -9.36% (inactive).

As to `CC(C)Cn1cnc2c(N)nc3ccccc3c21`, the activity change, negative = inhibition was -12.1% [at 19 µM] (inactive).

As to `CCN(CC)CCNC(=O)COc1ccc(Cl)cc1`, the “activity change, negative = inhibition” value is -8.24% [at 42.5 µM] (inactive).

Turning to `Nc1cnn([C@@H]2O[C@H](CO)[C@@H](O)[C@H]2O)c(=O)n1`, the “activity change, negative = inhibition” value was 9.4% (inactive).

For `CCCCCc1ccc(N)cc1`, the “activity change, negative = inhibition” value is 2.21% (inactive).

`CCOc1ccc(NC(=O)OC(C)C)cc1OCC`: the “activity change, negative = inhibition” value was -19.4% (inactive).

For the compound `C=CCOc1nc(OCC=C)nc(OCC=C)n1`, the “activity change, negative = inhibition” value is -14.2% (inactive).

For the compound `COc1ccc(-c2cc(=O)c3c(O)cc(O[C@@H]4O[C@H](CO[C@@H]5O[C@@H](C)[C@H](O)[C@@H](O)[C@H]5O)[C@@H](O)[C@H](O)[C@H]4O)cc3o2)cc1O`, the “activity change, negative = inhibition” value was 1.14% [at 42.5 µM] (inactive).

In the case of `C/C=C/C(=O)CC`, the activity change, negative = inhibition was 3.38% [at 19 µM] (inactive).

With `O=C(O)c1cccc(C(=O)O)c1C(=O)O`, the “activity change, negative = inhibition” value is 0.554% (inactive).

For `OC(CCN1CCCC1)(c1ccccc1)C1CCCCC1` (stereo not given), the “activity change, negative = inhibition” value is -13.2% [at 42.5 µM] (inactive).

Regarding `CC(C)(C)C(=O)NCCCC(=O)O`, the “activity change, negative = inhibition” value was 0.0144% [at 42.5 µM] (inactive).

`NC(CS)C(=O)O` (stereo not given): the “activity change, negative = inhibition” value is 3.1% [at 42.5 µM] (inactive).

`c1ccc(CN(CC2=NCCN2)c2ccccc2)cc1`: the “activity change, negative = inhibition” value is -0.624% [at 42.5 µM] (inactive).

For `Cn1c(=O)[nH]c2ncn(C)c2c1=O`, the “activity change, negative = inhibition” value was -11.6% (inactive).

On to `C=CC(C)(C)O`, for which the “activity change, negative = inhibition” value is -4.98% (inactive).

As for `CC(=O)NC(=O)c1ccccc1O`, the “activity change, negative = inhibition” value was 3.2% [at 42.5 µM] (inactive).

With `CCC(=O)Nc1ccc(O)cc1`, the “activity change, negative = inhibition” value was 3.62% [at 42.5 µM] (inactive).

As to `CCCCCCCCCCc1ccccc1`, the “activity change, negative = inhibition” value is 6.18% (inactive).

For `CC(=O)OC(C)(C)C`, the “activity change, negative = inhibition” value is 0.588% (inactive).

As to `CCCCCCCCCCCCCCCCCl`, the activity change, negative = inhibition is -9.7% [at 19 µM] (inactive).

For the compound `COCCC(=O)OC`, the “activity change, negative = inhibition” value is -10.7% (inactive).

`C[N+](C)(C)CC(O)CC(=O)[O-]` (stereo not given): the “activity change, negative = inhibition” value was 6.98% [at 42.5 µM] (inactive).

For the compound `N[C@H](C(=O)O)[C@@H](O)c1ccc(O)c(O)c1`, the “activity change, negative = inhibition” value is 0.475% [at 42.5 µM] (inactive).

`CN(C)c1ccc(CCO)cc1`: the “activity change, negative = inhibition” value is -3.16% (inactive).

For the compound `CC1(C)S[C@@H]2[C@H](NC(=O)Cc3ccccc3)C(=O)N2[C@H]1C(=O)O` (tested in a mixture with another compound), the “activity change, negative = inhibition” value was 11.8% [at 42.5 µM] (inactive).

Turning to `[O]=[Bi]`, the activity change, negative = inhibition was 6.45% [at 8.39 µM] (inactive).

`[O-][n+]1cccc(CO)c1`: the “activity change, negative = inhibition” value was 0.734% [at 42.5 µM] (inactive).

`O=S1(=O)c2cccc3cccc(c23)N1CCCN1CCN(c2ccc(F)cc2)CC1`: the Potency was 33.5 µM (active).

On to `Nc1ncnc2c1ncn2[C@@H]1O[C@H](CO)[C@@H](O)[C@H]1O`, for which the “activity change, negative = inhibition” value was -8.56% [at 42.5 µM] (inactive).

Take `CCOC(=O)OC(C)OC1=C(C(=O)Nc2ccccn2)N(C)S(=O)(=O)c2ccccc21` (stereo not given): the “activity change, negative = inhibition” value is 0.136% [at 42.5 µM] (inactive).

In the case of `CCCCCCn1c(=O)c2c(ncn2C)n(C)c1=O`, the “activity change, negative = inhibition” value was -7.45% [at 42.5 µM] (inactive).

For `O=C(O)c1cccc(C(=O)O)n1`, the “activity change, negative = inhibition” value was 0.0194% (inactive).
